Compound activity deposited in PubChem BioAssay by National Center for Advancing Translational Sciences (NCATS).
DT40 TDP1 no CPT – qHTS for Inhibitors of human tyrosyl-DNA phosphodiesterase 1 (TDP1): qHTS in cells in absence of CPT; DT40 Tdp1-/- hTDP1 cells, no CPT, ATP luminescence, 48 h; Potency, µM (titrated, usually from 46.2 µM), for the others: at the top dose activity change, negative = growth inhibition, most hits filed as inhibitors; actives 15% (n = 420,000); AID 686978, 2013; also: potency is read from the fitted curve at half-maximal effect; nearly all actives have a fitted effect of over 55% in size
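Luminescent ATP content (CellTiter-Glo) served as the growth readout. Knockout chicken DT40 cells expressing human TDP1 were exposed to compounds without camptothecin for a minimum 48 hr at 37 °C.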
Giardia killer – kills Giardia lamblia; Giardia lamblia trophozoite viability; activity change, % at 7.66 µM, hits read low; actives 0.15% (n = 340,000); AID 540267; in the data active = activity change below about -80%; inconclusive = between about -30% and that limit;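 also: parasites exposed to compound for two days anaerobically before the ATP read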
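Compounds were tested on trophozoites seeded at 100 cells/well and held 48 hrs at 37 deg C anaerobically. An ATP-based luminescent kit measured the remaining live cells.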
TDP1 cell CPT – DT40-hTDP1 cell growth loss with CPT | chicken DT40 Tdp1-/-;hTDP1 cells + 20 nM CPT, ATP luminescence, 48 h | Potency, µM (series often up to 46.2 µM), inactives show top-dose activity change, negative = growth inhibition, usual class: inhibitors | actives 12% (n = 420,000); also: potency is read from the fitted curve at half-maximal effect; nearly all actives have a fitted effect of over 55% in size
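Chicken DT40 Tdp1-/- cells stably complemented with human TDP1 were seeded at 400 cells/well in medium containing 20 nM camptothecin, exposed to pin-transferred compounds, and grown at 37 °C for at least 48 hr. Viability was read as ATP luminescence.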
ELG1 repair inh – ELG1-dependent DNA repair inhibition; HEK293T ELG1-luciferase reporter, luminescence, 16 h; DNA damage induced by 5-fluorouridine; Potency, µM (series often up to 46.1 µM), inactives show at the highest dose activity change, negative = inhibition, hits mostly inhibitors; actives 2.3% (n = 330,000); also: potency is read from the fitted curve at half-maximal effect; nearly all actives have a fitted effect of over 55% in size
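Reporter activity after DNA damage by 5-fluorouridine is monitored. Compound-treated cells incubate 16 hr at 37 °C, then ONE-Glo is added for 30 min before luminescence reading.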
IL1B secr inh – inhibitors of inflammasome signaling (IL-1 beta secretion). AID 743279. actives 4.7% (n = 360,000). activity change, % at 57.5 µM. THP-1 LPS/ATP IL-1B secretion, AlphaLISA, 16 h; active compounds read low; in the data active = activity change below about -50%; inconclusive = mostly about -30% to -49%
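Secreted IL-1B measured by AlphaLISA bead assay after 16 h compound exposure of THP-1 cells; compounds (final up to 57.5 uM) added 1 h before LPS (250 ng/mL) and ATP (1.25 mM) stimulation; lower signal means less secretion.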
TDP1 block – TDP1 (human) enzyme inhibition; Q9NUW8; recombinant TDP1, AlphaScreen DNA substrate cleavage; Potency, µM (top dose mostly 130 µM), for inactives: at the highest dose activity change, negative = inhibition, usual class: inhibitors; actives 0.28% (n = 350,000); also: potency is read from the fitted curve at half-maximal effect; nearly all actives have a fitted effect of over 40% in size
Target sequence (Q9NUW8 whole entry, looked up): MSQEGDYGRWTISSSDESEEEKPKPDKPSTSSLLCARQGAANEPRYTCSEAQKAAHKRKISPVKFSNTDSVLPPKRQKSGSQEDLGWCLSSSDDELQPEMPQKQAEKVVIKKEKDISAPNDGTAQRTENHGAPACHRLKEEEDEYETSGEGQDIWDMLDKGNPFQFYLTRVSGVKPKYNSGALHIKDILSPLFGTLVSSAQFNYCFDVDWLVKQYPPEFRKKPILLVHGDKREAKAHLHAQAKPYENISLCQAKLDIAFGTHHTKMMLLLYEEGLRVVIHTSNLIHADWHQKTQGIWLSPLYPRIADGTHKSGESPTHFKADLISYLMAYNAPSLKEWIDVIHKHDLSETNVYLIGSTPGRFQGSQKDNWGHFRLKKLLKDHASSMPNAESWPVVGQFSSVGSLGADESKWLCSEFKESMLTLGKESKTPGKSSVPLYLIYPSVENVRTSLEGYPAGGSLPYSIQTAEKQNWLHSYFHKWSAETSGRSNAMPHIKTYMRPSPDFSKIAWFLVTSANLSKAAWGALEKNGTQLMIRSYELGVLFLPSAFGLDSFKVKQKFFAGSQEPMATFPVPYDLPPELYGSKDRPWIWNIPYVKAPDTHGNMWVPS
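Here, a 5' biotin and 3' phosphotyrosine-FITC DNA oligonucleotide reports Tdp1 activity: intact substrate bridges AlphaScreen beads, while cleavage leaves a 3' phosphate and drops signal. All incubations at room temperature.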
* marks the source's active call; other numbers are inactive results; ? = inconclusive; nt = not tested or not shown. Hits are enriched below; roughly 19% of the tested compounds scored in any of these assays. Unless noted, calls follow the shape of the dose curve; as a rule, active = well fitted curve in the direction sought with a large enough effect; inconclusive = small, poorly fitted or top-dose-only effect, or another doubt; inactive = no such curve, though single readings can be large; an effect the other way counts as inactive or inconclusive. % is scaled to controls: 0 for no effect and ±100 for the full control effect.

SMILES	DT40 TDP1 no CPT	Giardia killer	TDP1 cell CPT	ELG1 repair inh	IL1B secr inh	TDP1 block
CCc1ccc(CN2CCC(C(=O)Nc3cccc(-c4nnc(C)s4)c3)CC2)o1	-9%	-3	?	?	-1	4%
CCSc1ccccc1C(=O)N=C1NC(=O)CC2C(=O)NCCN12 (stereo unspecified)	12%	5	-4%	2%	9	4%
C=C(c1ccccc1C)[n+]1ccccc1	?	9	-24%	17%	39	nt
Cc1ccc(NC(=S)c2nc3ccccc3[nH]2)c(C)c1	?	-16	?	?	2	8%
CCCn1c(CN(C)Cc2ccccc2)nc2c1c(=O)n(C)c(=O)n2C	10µM*	7	9.2µM*	12µM*	-23	3%
O=C(Oc1ccc2ccccc2c1Br)N1CCCCCC1	21µM*	-2	?	?	14	-8%
C=CCc1cc(C(=O)N2CCCCC2)ccc1O	?	0	?	?	-2	6%
COC(=O)c1ccc2nc(-c3ccc(Cl)cc3)c(CC3CCCCC3)n2c1	4.1µM*	nt	8.2µM*	nt	53	nt
Cc1cccc(OC2CCN(Cc3c(C(=O)N4CCCC4)nc4ccccn34)CC2)c1	?	1	?	-15%	3	0%
COC(=O)C(C)Oc1cc(OC(C)C(=O)OC)c2c(-c3ccccc3)cc(=O)oc2c1 (stereo unspecified)	-18%	3	-10%	?	17	nt
COc1ccccc1C(=O)NC(=O)Nc1ccc(-n2nc(C(F)(F)F)cc2C(F)(F)F)cc1	15µM*	nt	?	nt	nt	-2%
COc1cc(/C=N/NC(=O)c2ccoc2C)cc(OC)c1OC	13µM*	-16	?	nt	-3	nt
CS(=O)(=O)N1CC(C(=O)NC2CCCC2)Oc2ccc(Cl)cc21 (stereo unspecified)	?	2	?	-27%	-10	2%
CC(C)C[C@H]1CNC(=S)N1C[C@H]1CCCN1C[C@H](Cc1ccc(O)cc1)N1C[C@H](Cc2ccccc2)N(CCc2ccccc2)C1=S	?	nt	?	nt	-22	nt
Cc1cccc(N(C)S(=O)(=O)c2c(C(=O)N3CCCCCC3)c(C)n(C)c2C)c1	21µM*	nt	16µM*	nt	nt	7%
OCCCNc1ncnc2c1cnn2-c1ccc(Cl)cc1	?	5	-23%	?	-23	nt
Cc1ccc(NC(=O)Nc2ccc3snnc3c2)cc1C	?	nt	?	nt	nt	3%
Cc1[nH]c2ccccc2c1C1N2CC3(C)CN1CC(C)(C2)C3=O (stereo unspecified)	-13%	nt	-15%	nt	nt	3%
CCCCN(CCCC)C(=O)C1(P(=O)(c2ccccc2)c2ccccc2)CCC1	?	2	?	-5%	?	nt
O=S(=O)(Cc1cc(Cl)nc(-c2ccccc2)n1)c1ccccc1	?	-5	-12%	5%	-70*	3%
Cc1occc1C(=O)N/N=C/c1cccnc1	-15%	27	-14%	?	13	8%
CCCNc1ncnc2c1cnn2-c1ccc(OC)cc1	nt	nt	nt	5%	nt	nt
COc1cccc2c1OC1(C)CC2NC(=O)N1c1cccc(C(=O)N2CCN(c3ccccn3)CC2)c1 (stereo unspecified)	?	0	-3%	nt	-15	5%
Cc1ccc(NS(=O)(=O)c2ccc(C(=O)N3CCN(S(=O)(=O)c4ccccc4)CC3)cc2)cc1	7.3µM*	10	12µM*	?	3	2%
CCCn1cc(CN2CCC(Cc3cccc(F)c3)(C(=O)OCC)CC2)c(C)n1	?	-11	?	0%	10	-1%
